Laboratory results reported in ChEMBL document CHEMBL4513216, “Probing the Open Global Health Chemical Diversity Library for Multistage-Active Starting Points for Next-Generation Antimalarials” (ACS Infect Dis, 2020).
The campaign covered roughly 69,000 compounds. About 8,600 (12%) showed an effect of 50% or more. Shown is part of a subset that was picked to be rich in strong results.

Each molecule was assayed on Plasmodium berghei (assay: Screen against P. berghei liver stage (PbLuc), transformed with Luciferase, at 10uM). Settings: tested at 10 uM.
Format: functional, HepG2
Cc1nccn1[C@@H]1CC[C@@H](N(C)S(=O)(=O)c2ccc(F)cc2)[C@H]1O was tested, and the INHIBITION was -0.4%.
NC(=O)C1CCN(C(=O)C2SCCc3sccc32)CC1 (stereo not given) was tested, and the INHIBITION was 69.7%.
CC(C)NC(=O)N1CC(=O)c2sc(Nc3ccc(C#N)cc3)nc2C1 was tested, and the INHIBITION was 61.9%.
COc1ccc(S(=O)(=O)C(F)(F)F)cc1NC(=O)CSCC#N showed an INHIBITION of 48.3%.
For Cc1nc2c(N(C)Cc3ccnn3C)nc(N)nc2n1C, the INHIBITION was 32.3%.
For CCCN1CCCn2c(nc(CNC(=O)N3CCCC3)cc2=O)C1, the INHIBITION was 49.1%.
In the case of CC[C@@H](c1ccccc1)n1c(CN)n[nH]c1=O, the INHIBITION is reported as 4.48%.
In the case of CN(C)c1ccc(C(=O)Nc2ccn(CCc3ccncc3)n2)cn1, the INHIBITION is reported as -17.7%.
c1ccc(-c2nnc(N3CCCC4(CCOC4)C3)s2)cc1 (stereo not given) showed an INHIBITION of 56.5%.
In the case of NC(=O)N1CCC(NCc2cc(C(F)(F)F)ccc2Cl)CC1, the INHIBITION is reported as 17.8%.
Work on CC(C)[C@H]1CN(Cc2ccccc2C#N)C[C@@H]1NC(=O)C1CCOCC1 yielded an INHIBITION of 45.9%.
Cc1nn(C)cc1C(=O)N1CCCC(c2nccn2CC2CCC2)C1 (stereo not given) was tested, and the INHIBITION was 14.1%.
Cc1nn(C)c(N(C)C)c1CNC(C)c1cccc(OC(C)C)c1 (stereo not given) gave an INHIBITION of 27.4%.
With Cc1cccc(C(=O)Nc2c(C(=O)N(C)C)nn(C)c2C)c1 the INHIBITION was 35%.
Cc1cccc(C(=O)N2C[C@@H]3OCCN(c4ncccn4)[C@@H]3C2)n1 was tested, and the INHIBITION was 16.6%.
Molecule CC(C)(C)c1nc(CNC2CCCN(c3cccnn3)C2)no1 (stereo not given) has an INHIBITION of 79.2%.
Work on CC(C)NC(=O)[C@H]1CCS(=O)(=O)[C@@H]2CN(c3ncc(F)cn3)C[C@H]12 yielded an INHIBITION of -13%.
Cn1cc(N2CCC3(CCN(Cc4nccs4)C3)C2=O)cn1 (stereo not given) showed an INHIBITION of 26.2%.
COCC1CC2(CCN(Cc3ccccn3)CC2)CN1C(C)C (stereo not given) showed an INHIBITION of -2.27%.
In the case of COCC(=O)NCC1CCN(Cc2ccsc2)CC1, the INHIBITION is reported as -6.67%.
COc1nc2ccccc2cc1CN1CCC(CNS(C)(=O)=O)C1 (stereo not given) gave an INHIBITION of 7.15%.
CC(C)(C)Oc1ccc(NCC(=O)NCc2ccco2)cc1 showed an INHIBITION of 16.1%.
Cc1noc(C)c1C(=O)N(C)C(C)c1cccnc1 (stereo not given) showed an INHIBITION of 79%.
With CN(Cc1nnc2n1CCC2)C(=O)c1ccc2c(c1)OCCO2 the INHIBITION was -2.53%.
Molecule CCc1cccc(OCC(=O)NC(C)c2nnc3n2CCC3)c1 (stereo not given) has an INHIBITION of -27.8%.
Molecule COCc1nccc(C2CCCN(Cc3cccc(F)c3)C2)n1 (stereo not given) has an INHIBITION of 20.9%.
In the case of O=C(CC1CC1)N[C@@H]1CN(C(=O)c2cccs2)C[C@@H]2CCCO[C@@H]21, the INHIBITION is reported as 53.9%.
Molecule Cc1cc(C(=O)N(C)Cc2ccn[nH]2)c(NC(=O)C(C)(C)C)s1 has an INHIBITION of 51.3%.
Work on O=C(Cc1ccccn1)N1CCN2C[C@H](OCCN3CCCC3)C[C@H]2C1 yielded an INHIBITION of 68.4%.
CC1CN(Cc2cc(C#N)ccc2F)CCN1Cc1nccn1C (stereo not given) was tested, and the INHIBITION was 22.95%.
Cc1ccc(CN(C)C(=O)CN2CCCCC2Cn2cncn2)o1 (stereo not given) gave an INHIBITION of 40.5%.
Work on CCC(CO)n1cnc2scc(C)c2c1=O (stereo not given) yielded an INHIBITION of 1.19%.
With COCCN1CC(O)CN(C(=O)c2ccc(SC)cc2)CC1=O (stereo not given) the INHIBITION was 29%.
Fc1cccc(F)c1Cn1c(C2CCCNC2)cc2cccnc21 (stereo not given) gave an INHIBITION of 30.74%.
CC(C)(C)c1ncc(C(=O)NCCNC(=O)c2ccco2)s1 showed an INHIBITION of -21.5%.
With CCN(CC(C)C#N)C(=O)CNc1cc(Cl)ccc1C(N)=O (stereo not given) the INHIBITION was 17.5%.
For CN(CCn1ccnc1-c1ccccn1)S(C)(=O)=O, the INHIBITION was -36%.
Molecule O=C(C1CC1)N1CCC2(COCc3cnc(N4CCOCC4)nc32)C1 (stereo not given) has an INHIBITION of 60.1%.
For O=C(NCc1cccnc1)[C@@H]1CC[C@@H]2[C@@H](CCN2c2ncc(F)cn2)O1, the INHIBITION was 73%.
For O=C(c1cscn1)N1C[C@H]2CCCC(OCc3cccnc3)[C@H]2C1 (stereo not given in full), the INHIBITION was 4.2%.
For O=c1[nH]c(-c2ccncc2)ncc1-c1ccnc(NC2CCCCC2)n1, the INHIBITION was 1.11%.
In the case of COCC1CN(Cc2ccc(OC)cc2)Cc2nnn(CC3CC3)c21 (stereo not given), the INHIBITION is reported as 18.7%.
O=C(N[C@@H]1CN(Cc2ccco2)[C@@H]2CCCO[C@@H]21)c1cscn1 gave an INHIBITION of 8.6%.
In the case of CN(C)C(=O)C1CN(Cc2ccccn2)CCN(S(C)(=O)=O)C1 (stereo not given), the INHIBITION is reported as 89.3%.
CC(C)N(C)Cc1nnn2c1CN(Cc1cccnc1)CCC2 gave an INHIBITION of -50.9%.
Cn1ccnc1C(=O)N[C@@H]1CN(Cc2ccc(F)cc2)[C@@H]2CCCO[C@@H]21 was tested, and the INHIBITION was 49.4%.
CN(C)C(=O)C1OC2(CCN(C(=O)c3ccco3)CC2)c2ccccc21 (stereo not given) gave an INHIBITION of 12.7%.
With O=C(O)CN1CCC(C(F)(F)F)CC1 the INHIBITION was 2.4%.
In the case of CN(C)C(=O)Cc1nc(CN2CCCCC2Cn2cncn2)cs1 (stereo not given), the INHIBITION is reported as 19.1%.
CCNC(=O)c1ccc(NC2CCOC3(CCCCC3)C2)nn1 (stereo not given) gave an INHIBITION of -9.82%.
For O=C(c1cccs1)N1CC[C@@H](N2CCOCC2)[C@@H]1Cc1ccccc1, the INHIBITION was 19.4%.
With Cc1nnc(C(C)Nc2cccc(COCC(F)(F)C(F)F)c2)o1 (stereo not given) the INHIBITION was 57.4%.
CC(C)c1nn(C)c(N(C)C)c1CNCc1cccnc1 was tested, and the INHIBITION was -3.48%.
NC(=O)NC(=O)CCN(Cc1ccccc1)CC1CCOCC1 showed an INHIBITION of 6.23%.
In the case of O=c1c(NCCc2ccc(O)cc2)c(NCc2ccco2)c1=O, the INHIBITION is reported as 45.7%.
